From PubChem
Hits are enriched below; roughly 19% of the tested compounds scored in any of these assays.
TDP1 inh = qHTS Assay for Inhibitors of Tyrosyl-DNA Phosphodiesterase (TDP1); actives 0.28% (n = 350,000); recombinant TDP1, AlphaScreen DNA substrate cleavage; AID 485290, 2010; Potency, µM (series often up to 130 µM), inactives show at the top dose activity change, negative = inhibition, usual class: inhibitors; Tyrosyl-DNA phosphodiesterase 1 (Homo sapiens), Q9NUW8; further: potency means the concentration at half of the fitted maximal effect; on the % scale 0 is the no-effect control and ±100 the full control effect; nearly all actives have a fitted effect of over 40% in size
Target sequence (Q9NUW8 whole entry, looked up): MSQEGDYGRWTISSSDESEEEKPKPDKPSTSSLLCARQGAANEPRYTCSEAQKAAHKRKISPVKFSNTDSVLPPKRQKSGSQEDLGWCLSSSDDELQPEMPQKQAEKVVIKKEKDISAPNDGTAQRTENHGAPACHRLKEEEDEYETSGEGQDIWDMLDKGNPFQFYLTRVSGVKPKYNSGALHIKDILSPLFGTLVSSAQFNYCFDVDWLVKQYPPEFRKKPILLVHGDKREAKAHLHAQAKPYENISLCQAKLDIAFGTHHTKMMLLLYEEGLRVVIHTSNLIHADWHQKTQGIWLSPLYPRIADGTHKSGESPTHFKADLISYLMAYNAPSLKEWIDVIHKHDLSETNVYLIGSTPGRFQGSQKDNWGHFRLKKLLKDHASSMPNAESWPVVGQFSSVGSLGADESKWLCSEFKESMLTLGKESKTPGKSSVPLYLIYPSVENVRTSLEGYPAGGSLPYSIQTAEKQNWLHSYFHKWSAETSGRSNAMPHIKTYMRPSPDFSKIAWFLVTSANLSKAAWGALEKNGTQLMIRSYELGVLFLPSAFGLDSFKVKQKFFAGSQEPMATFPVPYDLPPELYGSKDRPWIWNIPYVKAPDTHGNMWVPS
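Tdp1 1 nM final; 15 min RT w/ cpd; substrate 15 nM, 5 min; beads 10 ug/ml, 10 min; AlphaScreen read. Neg ctrl: no enzyme.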
TDP1 cell noCPT = qHTS for Inhibitors of human tyrosyl-DNA phosphodiesterase 1 (TDP1): qHTS in cells in absence of CPT | DT40 Tdp1-/- hTDP1 cells, no CPT, ATP luminescence, 48 h | Potency, µM (top dose mostly 46.2 µM), inactives show at the top dose activity change, negative = growth inhibition, hits mostly inhibitors | actives 15% (n = 420,000) | AID 686978, 2013; further: potency means the concentration at half of the fitted maximal effect; on the % scale 0 is the no-effect control and ±100 the full control effect; nearly all actives have a fitted effect of over 55% in size
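Readout: luminescence from CellTiter-Glo after 30 min in the dark at RT. Cells: DT40 Tdp1-/- with stable hTDP1, 400/well. Exposure: compounds alone, ≥48 hr, 37 °C.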
HepG2 viability = qHTS for Inhibitors of TGF-b: Cytotox Counterscreen; HepG2 CAGA-GFP viability, ATP luminescence, 18 h; Potency, µM (highest dose often 46.1 µM), inactives show at the top dose activity change, negative = cytotoxicity, actives largely listed as cytotoxic; actives 0.76% (n = 410,000); AID 588856, 2011; further: potency means the concentration at half of the fitted maximal effect
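CellTiter-Glo luminescence gave cytotoxicity after 18 hours at 37 degrees C. The cells were HepG2 CAGA-GFP in 1% FBS DMEM, stimulated with 500 pg/mL TGF-beta after compound addition. %Activity was normalised to no-cell wells (complete cell-killing) and DMSO (no toxicity), and curves were fitted and classified.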
IL-1B inflam inh = qHTS for Inhibitors of Inflammasome Signaling: IL-1-beta AlphaLISA Primary Screen; THP-1 LPS/ATP IL-1B secretion, AlphaLISA, 16 h; active compounds read low; activity change, % at 57.5 µM; actives 4.7% (n = 360,000); in the data active means activity change below about -50%; inconclusive means mostly about -30% to -49%; further: on the % scale 0 is the no-effect control and ±100 the full control effect
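Secreted IL-1B measured by AlphaLISA bead assay after 16 h compound exposure of THP-1 cells; compounds (final up to 57.5 uM) added 1 h before LPS (250 ng/mL) and ATP (1.25 mM) stimulation; lower signal means less secretion.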
DT40 TDP1 CPT = qHTS for Inhibitors of human tyrosyl-DNA phosphodiesterase 1 (TDP1): qHTS in cells in presence of CPT | chicken DT40 Tdp1-/-;hTDP1 cells + 20 nM CPT, ATP luminescence, 48 h | actives 12% (n = 420,000) | AID 686979, 2013 | Potency, µM (titrated, usually from 46.2 µM), for inactives: at the top dose activity change, negative = growth inhibition, hits mostly inhibitors; further: potency means the concentration at half of the fitted maximal effect; on the % scale 0 is the no-effect control and ±100 the full control effect; nearly all actives have a fitted effect of over 55% in size
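Cell growth measured by CellTiter-Glo luminescence after a minimum 48 h, 37 C compound exposure with 20 nM CPT in Tdp1-knockout DT40 cells stably expressing hTDP1, seeded 400/well; qHTS titration format.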
TGFb inhibitor = qHTS for Inhibitors of TGF-b; HepG2 CAGA-GFP TGF-b/SMAD3 reporter, GFP fluorescence, 18 h; TGF-beta stimulated, 500 pg/mL final; AID 588855, 2011; actives 1.2% (n = 410,000); Potency, µM (doses to about 46.1 µM), for inactives: at the highest dose activity, negative = inhibition, most hits filed as inhibitors; further: potency means the concentration at half of the fitted maximal effect; on the % scale 0 is the no-effect control and ±100 the full control effect; nearly all actives have a fitted effect of over 65% in size
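TGF-beta reporter screen: HEPG2 CAGA-GFP, 1% FBS, 500 pg/mL TGF-beta final, 18 h; per-cell GFP summed per well; curves fitted and categorized by class.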
An asterisk follows results filed as active; ? = inconclusive; . = no result shown; [ ] = dose if it differs, or a comment. Unless noted, the call rests on the fitted dose curve; in most records, active means well fitted curve in the direction sought with a large enough effect; inconclusive means small, poorly fitted or top-dose-only effect, or another doubt; inactive means no such curve, though single readings can be large; an effect the other way counts as inactive or inconclusive.

SMILES	TDP1 inh	TDP1 cell noCPT	HepG2 viability	IL-1B inflam inh	DT40 TDP1 CPT	TGFb inhibitor
O=C(CN1C(=O)C2CCCCN2c2ccc(C(=O)N3CCCC3)cc21)NCc1cccc(Cl)c1 (stereo not given)	2%	5.8µM*	0%	.	?	-26%
Cc1ccccc1Cc1c(C)nc2c(C(=O)NCc3ccc4c(c3)OCO4)cnn2c1C	-2%	?	-1%	0	18µM*	-2%
CCn1c(CNc2ccc(C)cc2C)nnc1SCC(=O)N1CCCc2ccccc21	9%	?	6%	-23	10µM*	0%
COc1ccc(CN2CCC(Cc3ccccc3)CC2)c(C)c1C	.	?	-32%	-78*	?	-5%
COc1ccc(Br)cc1C1Sc2ccccc2NC2=C1C(=O)c1ccccc12 (stereo not given)	2%	13µM*	-29%	.	?	-4%
Cc1cc2c(ncn2C)c(NS(=O)(=O)c2ccc(Cl)cc2)c1C	-1%	-10%	-12%	-5	-1%	-17%
CCc1ccccc1NC(=O)CN1C(=O)COc2ccc(S(=O)(=O)N3CCCCCC3)cc21	0%	?	-3%	.	-14%	-6%
COCCNC(=O)C1(C)C=CCN1C(C)=O (stereo not given)	6%	.	.	.	.	.
CCN1C(=O)/C(=C/c2ccc(C)o2)N(C)C1=S	-3%	4%	-15%	-2	-4%	2%
O=S(=O)(c1cc(F)ccc1F)N1CCC2(CC1)OCCO2	-4%	13%	9%	21	-1%	10%
O=C(Nc1cc(S(=O)(=O)N2CCOCC2)ccc1N1CCOCC1)c1ccc(S(=O)(=O)N2CCCCC2)cc1	6%	0%	-31%	-26	-2%	-5%
CCc1nc2c(OCC(=O)C(C)(C)C)cccn2c1N(C)C(=O)C1CC1	.	-23%	-13%	2	-1%	?
COc1cc(C(O)c2nc(-c3ccc(C)c(C)c3)cs2)ccc1F (stereo not given)	.	?	-16%	-4	?	-2%
COc1cccc(CNCc2ccccn2)c1OC	-6%	18µM*	-2%	0	-22%	11%
CCc1cccc(C)c1NC(=S)NCc1ccc2c(c1)cc(C)n2C	-5%	16µM*	-46%	-24	21µM*	-16%
NS(=O)(=O)c1cc(C(=O)Nc2ccc3c(c2)CCC3)ccc1Cl	11%	?	-10%	-68*	-3%	-13%
COc1ccc(CNC(=S)Nc2cccc(OC)c2)cc1	3%	-13%	2%	-27	1%	1%
Cc1cc(C(=O)N/N=C/c2ccc[nH]2)n[nH]1	8%	-13%	22%	-3	-5%	14%
O=P(O)(O)OC1[C@H](O)[C@H](OP(=O)(O)O)C(OP(=O)(O)O)[C@H](OP(=O)(O)O)[C@H]1O (stereo not given in full)	2%[3.34 µM]	.	.	.	.	.
COc1cc2c(cc1OC)C(c1cc(OC)c(OC)c(OC)c1)C1(O)C(=O)OCC1(O)C2 (stereo not given)	.	0%	3%	11	-1%	-3%
O=C(NC1CCC(O)CC1)c1ccc(-c2ccc([N+](=O)[O-])cc2)o1 (stereo not given)	.	16µM*	-26%	-12	16µM*	-25%
Cc1ccc(NC(=O)c2nc(S(C)(=O)=O)ncc2N(Cc2ccco2)Cc2ccco2)cc1C	3%	?	13%	.	?	0%
Cc1ccc(C)c(N/C(N)=N/c2nc(C)cc(C)n2)c1	4%	13µM*	-2%	-111*	21µM*	-10%
Cc1c(-c2ccc(Cl)cc2)noc1C1CCN(CCc2ccccc2)CC1	4%	15µM*	.	.	?	.
CCCn1c(CCC(=O)Nc2ccc(C)c(Cl)c2)nc2cccnc21	1%	?	-20%	.	?	0%
CC(C)c1ccc(NC(=O)c2ccc(=O)n(Cc3ccccc3)c2)cc1	5%	21µM*	-17%	.	16µM*	?
COc1cc(SC)ccc1C(=O)Nc1c(C)cccc1C	7%	13µM*	-2%	21	?	0%
FC(F)Oc1ccc(-n2cc(-c3ccc(Cl)cc3)[n+]3c2CCCCC3)cc1	3%	4.6µM*	7%	-19	4.6µM*	18%
O=C(NCc1cccnc1)c1nc(-c2ccc(C(F)(F)F)cc2)no1	3%	13µM*	-17%	8	15µM*	-21%
Cc1ccc(N2CCN(S(=O)(=O)c3ccc4oc(=O)ccc4c3)CC2)c(C)c1	0%[0.0935 µM]	?	0%	-9	16µM*	-16%
